Read-out in test [1]: TIMP metallopeptidase inhibitor 2 (TIMP2), TIMP2 (gene 7077)
Nature of the test: BSK_hDFCGF_TIMP2: BioMAP Diversity Plus: hDFCGF Assay for TIMP metallopeptidase inhibitor 2 (TIMP2) Biomarker Activity (AID 2284289). Particulars: primary human foreskin fibroblasts. An outline of the steps:
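Primary human foreskin fibroblasts in the hDFCGF system, dosed for 24 h; TIMP-2 level measured by ELISA, fitted in the positive direction against DMSO; cytotoxicity checked in parallel by sulforhodamine B total protein staining.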

Read-out in test [2]: Interleukin-1 alpha (IL1a), IL1A (gene 3552)
Nature of the test: BSK_IMphg_IL1a: BioMAP Diversity Plus: IMphg Assay for Interleukin-1 alpha (IL1a) Biomarker Activity (AID 2284290). Particulars: primary human endothelial cells with macrophages. An outline of the steps:
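Human venular endothelial cells co-cultured with macrophages, IMphg system. IL-1α is measured by ELISA 24 h after dosing and fitted in the positive direction against DMSO. Cytotoxicity is assessed by SRB staining of parallel cultures.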

Read-out in test [3]: E-selectin (Homo sapiens) (UniProt P16581)
Nature of the test: BSK_IMphg_ESelectin: BioMAP Diversity Plus: IMphg Assay for Eselectin Biomarker Activity (AID 2284291). The conditions noted are these: primary human endothelial cells with macrophages. The protocol: (§1) BSK_IMphg is a cell-based, multiplexed-readout assay that uses venular endothelial cells and macrophages, a human vascular primary cell, with measurements taken at 24 hours after chemical dosing in a microplate: 96-well plate.BSK_IMphg_ESelectin is an assay component measured in the BSK_IMphg assay. It measures E-selectin antibody related to regulation of gene expression using ELISA technology.Data from the assay component BSK_IMphg_ESelectin was analyzed at the endpoint, BSK_IMphg_ESelectin, in the positive analysis fitting direction relative to DMSO as the negative control and baseline of activity. Using a type of binding reporter, gain or loss-of-signal activity can be used to understand protein changes. To generalize the intended target to other relatable targets, this assay endpoint is annotated to the 'cell adhesion molecules' intended target family, where the subfamily is 'selectins'.
(§2) The levels of cell surface (or secreted, indicated by the prefix "s") biomarker endpoints were measured by ELISA. Overt cytotoxicity to cells in confluent adherent cultures (all systems other than the BT system) was assessed by measuring total protein levels using sulforhodamine B (SRB) staining in parallel cultures at the time of biomarker measurements, indicated as SRB endpoints. For proliferation assays for adherent cell types, individual cell types are cultured at sub-confluence and relative cell numbers quantified by SRB staining at time points optimized for each system (48 h: 3C and CASM3C systems; 72 h: BT and HDF3CGF systems; 96 h: SAg system). SRB was performed by staining cells with 0.1% SRB after fixation with 10% TCA and reading wells at 560 nm.Viability and proliferation of PBMC (T cells) was quantified by Alamar Blue reduction for the SAg and BT systems. For PBMC viability (referred to as PBMC Cytotoxicity within the assay endpoint names), cells were plated (75,000/well in a 96-well plate) and then chemical samples added for 1 h before addition of activators, SEB and TSST-1 (20 ng/mL final concentration each). Cells were incubated for 90 h. Then, Alamar Blue (20 uL/well) (Invitrogen, Cat DAL1100) was added for 6 h, and the plates were read with a fluorescence microplate reader at 546/580 nm (excitation/emission). For PBMC proliferation, cells were plated and activated as above but incubated for only 16 h prior to addition of Alamar Blue. Plates were read after 6 h.

Test [4] in a line: BSK_IMphg_SRB: Viability Assessment in the BioMAP Diversity Plus: IMphg Assay (AID 2284292).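 Also: measured one day after compound addition.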 The conditions noted are these: primary human endothelial cells with macrophages. In outline: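 Human venular endothelial cells with macrophages, 24 h after chemical dosing; total protein by 0.1% SRB staining after 10% TCA fixation, read at 560 nm. Positive-direction fitting versus DMSO baseline.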

Read-out in test [5]: Macrophage colony-stimulating factor (MCSF), CSF1 (gene 1435)
Nature of the test: BSK_IMphg_MCSF: BioMAP Diversity Plus: IMphg Assay for Macrophage colony-stimulating factor (MCSF) Biomarker Activity (AID 2284293). Particulars: primary human endothelial cells with macrophages. The protocol: as §1, with “plate.BSK_IMphg_MCSF” for “plate.BSK_IMphg_ESelectin”, “M-CSF” for “E-selectin”, “BSK_IMphg_MCSF” for “BSK_IMphg_ESelectin”, “BSK_IMphg_MCSF,” for “BSK_IMphg_ESelectin,”, “'cytokine'” for “'cell adhesion molecules'”, “'colony stimulating factor'.” for “'selectins'.”
as §2

Read-out in test [6]: Interleukin-10 (IL10), IL10 (gene 3586)
Nature of the test: BSK_IMphg_IL10: BioMAP Diversity Plus: IMphg Assay for Interleukin-10 (IL10) Biomarker Activity (AID 2284294). Particulars: primary human endothelial cells with macrophages. In outline: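 Human venular endothelial cells cocultured with macrophages, dosed 24 h; IL-10 measured by ELISA, activity relative to DMSO. Cytotoxicity assessed in parallel cultures by sulforhodamine B total-protein staining.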

The nature of test [7]: BSK_IMphg_SRB.Mphg: Macrophage Viability Assessment in the BioMAP Diversity Plus: IMphg Assay (AID 2284295). The conditions noted are these: primary human endothelial cells with macrophages. In outline:
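Venular endothelial cells co-cultured with macrophages, read 24 h after dosing. Total protein measured by 0.1% SRB staining after 10% TCA fixation, absorbance at 560 nm. Fitted in positive direction against DMSO baseline.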

Read-out in test [8]: Thrombomodulin, THBD (gene 7056)
Nature of the test: BSK_LPS_Thrombomodulin: BioMAP Diversity Plus: LPS Assay for Thrombomodulin Biomarker Activity (AID 2284296). Particulars: primary human HUVEC with PBMC. In outline: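 Human umbilical vein endothelial cells co-cultured with PBMC and stimulated with LPS; cell-surface thrombomodulin measured by ELISA 24 hours after compound. Gain or loss versus DMSO; cytotoxicity checked by SRB staining in parallel cultures.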

The nature of test [9]: IUF_NPC2c_oligodendrocyte_migration_120hr: Leibniz Research Institute for Environmental Medicine (IUF) 120-hour Neural Progenitor Cell Migration Assay for Oligodendrocyte Migration (NPC2c) (AID 2284297).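 Also: O4-positive oligodendrocyte migration distance divided by radial glia migration distance.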 An outline of the steps:
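hNPC spheres (GW 16-19 cortex), PDL/laminin, DMEM/F12 3:1 + 1% N2, 37C. Dosing day 0–5, half feed day 3, DMSO ≤0.1%. Fixed 120 h; O4 ICC + Hoechst, HCI. Readout: mean oligodendrocyte distance from sphere edge / radial glia distance.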

Test [10] in a line: IUF_NPC2a_radial_glia_migration_120hr: Leibniz Research Institute for Environmental Medicine (IUF) 120-hour Neural Progenitor Cell Migration Assay for Radial Glia Migration (NPC2a) (AID 2284298). An outline of the steps: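 Hoechst-stained nuclei imaged at 120 h; algorithm maps sphere core by densest nuclei, sets migration edge at density threshold, gives radial glia migration distance (um) per well vs DMSO. hNPC spheres (0.3 mm), PDL/laminin, DMEM/F12 3:1 + 1% N2.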

Where “and” joins values, the source holds several entries; their conditions need not be identical. Equal entries are not always repeated. Where a structure was tested more than once in an assay, its records may differ in their call. Calls of active or inactive are those of the source. The calls were made as follows: active = hit-call score of the fitted dose curve at least 0.9, where 1 is the maximum; inactive = score below 0.9.

Chain of E-selectin (Homo sapiens) (P16581 whole entry, looked up): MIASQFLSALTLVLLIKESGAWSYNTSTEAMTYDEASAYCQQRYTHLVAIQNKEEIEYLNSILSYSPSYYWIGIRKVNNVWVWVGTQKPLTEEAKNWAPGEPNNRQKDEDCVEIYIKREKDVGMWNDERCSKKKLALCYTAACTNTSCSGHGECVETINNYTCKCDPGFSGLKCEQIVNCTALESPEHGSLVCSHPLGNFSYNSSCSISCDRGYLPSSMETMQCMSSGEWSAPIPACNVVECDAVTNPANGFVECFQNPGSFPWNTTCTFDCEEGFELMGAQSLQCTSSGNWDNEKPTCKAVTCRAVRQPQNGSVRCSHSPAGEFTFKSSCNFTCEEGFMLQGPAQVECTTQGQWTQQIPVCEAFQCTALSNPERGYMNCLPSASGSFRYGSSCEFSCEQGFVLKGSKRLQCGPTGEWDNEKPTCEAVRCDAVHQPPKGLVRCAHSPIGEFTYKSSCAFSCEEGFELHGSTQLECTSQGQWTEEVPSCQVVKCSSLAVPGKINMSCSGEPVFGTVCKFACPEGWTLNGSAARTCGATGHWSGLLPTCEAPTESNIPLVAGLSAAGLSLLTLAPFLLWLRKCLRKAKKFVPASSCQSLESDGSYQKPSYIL

`O=C(O)C(F)(F)C(F)(F)C(F)(F)C(F)(F)C(F)(F)C(F)(F)C(F)(F)C(F)(F)C(F)(F)F`: the concentration at half-maximal activity (AC50) is 11.2 µM (active) and 19.7 µM (active) in [1]; 47.6 µM (active) and 50.2 µM (active) in test [3]; 53.8 µM (active) and 46.6 µM (active) in test [4]; 49.6 µM (active) and 45.5 µM (active) in test [6]; 44.9 µM (active) and 46.2 µM (active) in [7]; 51.4 µM (active) and 54.9 µM (active) in test [8]. The result in test [2] and in test [5] was inactive.
Take `CCOP(=S)(OCC)SCSC(C)(C)C`: the result in test [9] and in test [10] was inactive.
As for `O=C(O)C(F)(F)C(F)(F)C(F)(F)C(F)(F)C(F)(F)F`, the result in test [1], in test [2], in [3], in test [4], in test [5] and in test [6] was inactive. The outcome in test [7] and in test [8] was inactive.
`CO/C=C(/C(=O)OC)c1ccccc1COc1cccc(C(F)(F)F)n1`: the AC50 is 34.6 µM (active) in test [9] and 33 µM (active) in [10].
Turning to `C=CC(N)=O`, the outcome in test [9] and in [10] was inactive.
Regarding `COc1ccc(O)c(C(C)(C)C)c1`, the result in test [1] and in [8] was inactive.
`O=C(O)C(F)(F)C(F)(F)C(F)(F)C(F)(F)C(F)(F)C(F)(F)C(F)(F)C(F)(F)F`: the result in test [1], in test [2], in test [3], in test [4], in test [5] and in [7] was inactive. Further, the outcome in test [8] was inactive. For the same compound, the AC50 is 44.9 µM (active) in test [4]; 39 µM (active) and 21.3 µM (active) in [6]; 18 µM (active) in test [7].
Consider `O=S(=O)(O)C(F)(F)C(F)(F)C(F)(F)C(F)(F)C(F)(F)C(F)(F)F`, for which the result in test [1], in [2], in test [3], in [4], in test [5] and in test [7] was inactive. Further, the result in test [8], in test [9] and in test [10] was inactive. Further, the concentration at half-maximal activity (AC50) in test [3] is 37.6 µM (active); in test [6], 46.3 µM (active) and 19 µM (active).
For `NS(=O)(=O)C(F)(F)C(F)(F)C(F)(F)C(F)(F)C(F)(F)C(F)(F)C(F)(F)C(F)(F)F`, the AC50 is 53.9 µM (active) and 52.3 µM (active) in test [1]; 53.6 µM (active) and 52.9 µM (active) in [2]; 39.9 µM (active) and 30 µM (active) in test [3]; 51 µM (active) and 48.3 µM (active) in test [4]; 30 µM (active) in test [5]; 48.2 µM (active) and 47.2 µM (active) in [6]. In addition, the AC50 in test [7] was 43.4 µM (active) and 48.1 µM (active); in test [8], 14.5 µM (active). The outcome in [5] and in [8] was inactive.
On to `O=S(=O)(O)C(F)(F)C(F)(F)C(F)(F)C(F)(F)F`, for which the result in test [1], in [2], in test [3], in test [4], in test [5] and in [6] was inactive. Further, the outcome in test [7], in [8], in [9] and in test [10] was inactive.

What is called AC50 is the midpoint of the concentration-response curve, whichever way the signal moves.

The values are drawn from PubChem BioAssay (EPA / NIEHS).
